Screens: PubChem, several laboratories
Most compounds without a hit are left out; they make up all but 5.2% or so of the library.
SMARCA2 act: activators of SMARCA2 function | 370,000 tested, 1% active | activation, % at 9.1 µM | MG213 cells, MMTV-luciferase reporter, dexamethasone, overnight; in the data active = activation above about 7.8%;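 also: 0% = vehicle wells and 100% = reference activator wells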
GRIN3A LBD mod: NR3A (human) ligand-binding domain modulation; NR3A LBD differential scanning fluorimetry, Tm shift; 0% = protein alone, 100% = glycine-bound protein; Tm shift relative to glycine control, % at 25 µM; 340,000 tested, 2.5% active;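 active = melting temperature shift of at least 10% of the positive control shift, at one fixed dose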
SKN-1 inh: inhibitors of C. elegans SKN-1; inhibition, % at 21.8 µM; C. elegans VP596 Pgst-4::GFP/RFP ratio, acrylamide-induced, 24 h; 360,000 tested, 0.49% active;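 active = interference check ratio from 0.5 to 1.5 plus GFP to RFP signal ratio inhibition reaching or exceeding a fixed threshold, cut at about 30% in these data, passing the limit was not always enough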
esBAF inh: SWI/SNF esBAF complex inhibition. 350,000 tested, 2% active. reporter increase, % at 12.5 µM. mouse ES cells, Bmi1-luciferase knock-in reporter, 24 h; 100% = twice the neutral-well signal; in the data active = activation above about 40%; inconclusive = no clear call, values can overlap the other calls;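 also: 0% = median of the plate's neutral control wells and 100% = double that signal; a rise in the Bmi1 reporter signal indicates esBAF inhibition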
Vif inh: blocks HIV Vif function. 340,000 tested, 0.35% active. inhibition, % at 7.49 µM. HEK293T cells, Vif self-association by quenched fluorescence, imaging, 24 h; in the data active = inhibition above about 50%, passing the limit was not always enough; inconclusive = no clear call, values can overlap the other calls; inactive = below about 31%
NadD inh: blocks S. aureus nicotinate mononucleotide adenylyltransferase; purified NadD enzyme, colorimetric absorbance read-out; inhibition, % at 20 µM; 360,000 tested, 0.78% active; AID 602399; in the data active = inhibition above about 26%
* = called active by the depositor; i = inactive; ? = inconclusive; . = no result shown.

SMILES	SMARCA2 act	GRIN3A LBD mod	SKN-1 inh	esBAF inh	Vif inh	NadD inh
FC(F)Oc1ccc(C2N=C(c3ccccc3)NO2)cc1 (stereo not given)	3.2	-0.2	34.3*	.	13.7	-6.0
COc1cc(OC)c(OC)cc1/C=N/N(C)c1ccccc1	-2.5	2.8	8.2	.	14.4	7.9
NC(=O)c1ccccc1NC(=O)c1ccccc1Cl	3.8	-5.1	5.7	4.4	-2.9	-4.5
COc1ccc(Cc2nnc(NC(=O)c3cccc(C)c3)s2)cc1	0.4	-4.6	4.1	.	-1.4	-1.3
CCOC(=O)C1(Cc2ccccc2)CCCN(C(=O)C=C(C)C)C1 (stereo not given)	0.8	-1.5	0.7	59.6*	2.6	1.3
CNC[C@H]1Oc2ccc(NC(=O)Nc3cccc4ccccc34)cc2C(=O)N([C@@H](C)CO)C[C@H]1C	.	.	.	4.4	.	.
S=C1NC(c2ccccc2)=NCN1c1ccccc1	5.9	-0.8	-4.8	57.7*	7.2	-5.1
Cc1cc(C)cc(NS(=O)(=O)c2ccc(NC(=S)NC(=O)c3ccc(Br)o3)cc2)c1	-2.5	18.4*	-26.6	-20.2	-8.1	20.3
C[C@H]1CCCCO[C@@H](CN(C)Cc2ccc(C(=O)O)cc2)[C@@H](C)CN([C@@H](C)CO)C(=O)c2cc(NC(=O)Nc3ccc(C(F)(F)F)cc3)ccc2O1	.	.	.	0.7	.	.
COC(=O)c1ccc(NC(=O)CCc2c(C)nc3ncnn3c2C)cc1	-2.4	-2.1	-3.0	-1.5	-2.8	-4.5
O=C(COc1ccc(/C=N/NC(=O)c2ccccc2O)cc1)Nc1ccccc1	-2.4	15.8*	9.5	.	-27.4	9.9
O=C(NCc1ccc(F)cc1)Nc1cccc(Cl)c1	3.6	-5.2	-0.1	.	-0.3	-4.4
C[C@H](CO)N1C[C@H](C)[C@H](CN(C)C(=O)Cc2ccccc2)OCCCC[C@H](C)Oc2ccc(NC(=O)c3ccccc3)cc2C1=O	.	.	.	5.1	.	.
C[C@@H]1CN([C@@H](C)CO)C(=O)Cc2cc(NC(=O)Nc3cccc4ccccc34)ccc2O[C@H]1CN(C)S(=O)(=O)c1cccs1	.	.	.	-0.9	.	.
CC(=O)Nc1ccc(NC(=O)c2ccc(Cl)c(S(=O)(=O)N3CCc4ccccc43)c2)cc1	-0.3	13.1*	3.6	8.6	-4.3	-9.5
C/C(CC(=O)Nc1ccc(Cl)cc1C(F)(F)F)=N\NC(=O)c1ccccn1	5.4	-3.0	-6.7	.	6.5	1.4
C#CCn1c(=NC(=O)c2cc(Cl)sc2Cl)sc2cc(S(N)(=O)=O)ccc21	-1.9	31.2*	-11.8	-4.1	22.1	17.4
S=P(c1ccc(N2CCOCC2)cc1N1CCOCC1)(N1CCOCC1)N1CCOCC1	2.6	-2.5	44.0*	-6.5	4.2	1.3
COc1ccc(NC(=O)CSc2ncn(-c3ccccc3)n2)cc1Cl	1.2	27.7*	-15.9	-4.3	10.0	-9.0
COc1ccc(S(=O)(=O)N(CCN2CCOCC2)Cc2cc(OC)ccc2OC)cc1	-3.6	16.0*	15.9	.	-7.8	-4.6
Cc1cccc(-c2nc3cc([N+](=O)[O-])ccc3o2)c1	7.6	1.2	7.9	57.1*	-11.4	-2.4
O=C(Nc1ccncc1)c1ccc2ncsc2c1	-1.1	-1.6	4.6	70.8*	10.4	-0.1
CCCNc1nc(-c2ccccc2)c(C(=O)OCC)cc1C#N	1.1	-2.7	4.4	-9.0	13.9	-5.1
CC(=O)Nc1cccc(NC(=O)Nc2cccc(F)c2)c1	3.0	28.9*	-5.0	.	-22.1	-1.6
Cc1ccc(-c2cc(C(=O)N/N=C/c3ccccc3)n[nH]2)o1	-0.5	9.7	9.1	8.1	-9.1	3.8
SMILES	SMARCA2 act	GRIN3A LBD mod	SKN-1 inh	esBAF inh	Vif inh	NadD inh
Cc1ccc(S(=O)(=O)N(C)C[C@@H]2Oc3ccc(NC(=O)Nc4ccc(C(F)(F)F)cc4)cc3C(=O)N([C@H](C)CO)C[C@H]2C)cc1	.	.	.	3.8	.	.
COc1cc2c(cc1NC(=O)COC(=O)CNS(=O)(=O)c1ccc(C)cc1)oc1ccccc12	2.4	-2.4	-7.7	.	4.7	5.5
COC(=O)C[C@H]1CC[C@@H]2[C@H](COc3ccc(NS(=O)(=O)c4ccc(F)cc4)cc3C(=O)N2C)O1	.	.	.	-3.8	.	.
O=C(c1cccc(S(=O)(=O)N2CCN(c3ccc(F)cc3)CC2)c1)N1CCCCCCC1	-3.8	-1.8	14.4	-5.7	-12.3	-2.9
CN(C)c1ccc(/C=C(/NC(=O)c2ccccc2)C(=O)N/N=C/c2ccc([N+](=O)[O-])c(O)c2)cc1	3.0	-5.7	10.8	-29.9	.	41.3*
Cc1ccc(NC(=O)CSc2ncn(-c3ccccc3)n2)cc1C	2.9	22.2*	-8.2	-2.7	-9.9	-1.5
